Among the data in PubChem BioAssay AID521 (Sanford-Burnham Center for Chemical Genomics, 2006) are inhibition values, retold here.

Values joined by “and” are separate entries in the source; they are usually repeats but may differ in a detail not shown here. Equal values may be shown once. In all, about 110,000 compounds went through this assay and about 730 (0.66%) were called active. The full list was thinned out, with actives kept by preference. A number with no mark means an inactive call. Cut-off read from the data, not from the text of the source: active = inhibition above about 50%; inconclusive = no clear call, values can overlap the other calls; inactive = below that.

Tyrosine-protein phosphatase non-receptor type 7 (Homo sapiens), sequence (P35236 whole entry, looked up): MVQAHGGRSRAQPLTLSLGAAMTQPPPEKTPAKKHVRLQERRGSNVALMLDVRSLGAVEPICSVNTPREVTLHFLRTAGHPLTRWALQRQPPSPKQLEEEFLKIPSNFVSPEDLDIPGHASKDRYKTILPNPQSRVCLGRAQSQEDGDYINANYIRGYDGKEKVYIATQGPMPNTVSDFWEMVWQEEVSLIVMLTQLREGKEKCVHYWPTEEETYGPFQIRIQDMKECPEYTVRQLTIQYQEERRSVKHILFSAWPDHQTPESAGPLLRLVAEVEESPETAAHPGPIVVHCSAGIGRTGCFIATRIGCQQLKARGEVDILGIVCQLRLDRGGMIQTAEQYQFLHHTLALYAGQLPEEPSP

This test concerns the target Tyrosine-protein phosphatase non-receptor type 7 (Homo sapiens) (UniProt P35236). Put plainly: inhibitors of human HePTP phosphatase, primary screen, biochemical, absorbance, leukemia target (AID 521).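 Note: plate controls were vehicle for no effect and reference inhibitor for full effect.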 The settings on record: recombinant HePTP phosphatase activity, OD absorbance; at 20 µM; active compounds read high.
For orientation: inhibition means the drop in the measured response relative to a control, in per cent. Regarding `O=C(NCc1ccco1)Nc1ccncc1`, the inhibition was -1.8%.
Regarding `CCc1ccc2oc(-c3ccc(C)c(NC(=O)c4cc(OC)cc(OC)c4)c3)nc2c1`, the inhibition was -3.6%.
On to `COc1ccc(/C=C2\C(=O)NC(=S)N(c3ccc(Br)cc3)C2=O)cc1`, for which the inhibition is 8.6%.
`Cc1c(C#N)c2nc3ccccc3n2c(=O)/c1=C\c1c(O)n(-c2ccc(Br)cc2)[nH]c1=O`: the inhibition is 103% (active).
In the case of `O=C(Nc1ccc(N2CCOCC2)cc1)c1ccc2c(c1)OCO2`, the inhibition is -5.6%.
On to `COc1ccc(NCN2C(=O)CSC2=O)cc1Cl`, for which the inhibition was 5.1%.
As for `N#Cc1c2c(c(N3CCN(CCO)CC3)n3c1nc1ccccc13)CCCC2`, the figure is 4.3%.
`CC(=O)C1=C(O)C(=O)N(CCN2CCNCC2)C1c1ccc(C)cc1` (stereo unspecified): the inhibition is 6%.
In the case of `COc1ccc(/C=N/n2cnc3sc4c(c3c2=O)CCCC4)cc1OC`, the inhibition was 1.7%.
For `Cc1ccc(N(Cc2ccc(C(=O)N3CCCCC3)cc2)S(C)(=O)=O)cc1C`, the inhibition is 13.9%.
As for `O=C(O)CCCN1C(=O)/C(=C/c2ccccc2)SC1=S`, the inhibition is 8.8%.
As for `O=C(O)c1cc(-c2ccc(C=C3C(=O)c4ccccc4C3=O)o2)ccc1O`, the figure is 102% (active); as for `COc1cc(/C=c2\sc3nc4c(C)cc(C)cc4n3c2=O)cc(Br)c1O`, 5.3%; as for `CCOc1ccc(N/C(=N\S(=O)(=O)c2ccc(NC(C)=O)cc2)Nc2nc(C)cc(C)n2)cc1`, 104% (active).
Turning to `O=C(Nc1cccc(O)c1)c1cc2nc(-c3ccc(F)cc3)cc(C(F)(F)F)n2n1`, the inhibition was 4.4%.
As for `c1ccc2c(OCCCN3CCOCC3)cccc2c1`, the figure is -6.5%; as for `Cc1ccc(-c2cc(C(=O)Nc3ccccc3)c3ccccc3n2)cc1`, 9.3%; as for `COCCNC(=O)/C(=C/c1ccc(-c2cc(Cl)ccc2Cl)o1)NC(=O)c1ccc(C)cc1`, 5.9%.
Turning to `Cc1cc2oc(=O)cc(C)c2cc1NC(=O)c1ccccc1`, the inhibition is -31.1%.
For the molecule `CCOc1ccc(-c2cc(C(=O)Nc3cccc([N+](=O)[O-])c3)c3ccccc3n2)cc1`, the inhibition was 11.5%.
Turning to `CSc1ccc(-c2c(C#N)c(N)nc3c2c(C)nn3-c2ccccc2)cc1`, the inhibition is 2.8%.
In the case of `COc1ccc(C=Nc2ccc(Sc3ccc([N+](=O)[O-])cc3)cc2)cc1OC`, the inhibition is -1.2%.
`CCOc1ccc2cc(S(=O)(=O)NCC3CCCO3)ccc2c1` (stereo unspecified): the inhibition is 0.1%.
For the molecule `O=C(O)C(Sc1nc2ccccc2s1)c1ccccc1` (stereo unspecified), the inhibition is -17.3%.
As for `CC(=O)c1ccc(NS(=O)(=O)c2ccccc2[N+](=O)[O-])cc1`, the figure is 3%; as for `COC(=O)c1c(-c2ccc(Br)cc2)csc1NC(=O)CCCC(=O)O`, 8.8%; as for `Cc1ccc(/C=C/C(=O)Nc2nc3ccc(S(C)(=O)=O)cc3s2)cc1`, -6.1%.
With `Cc1cc(C)c(NC(=O)C(C)Sc2nnc(-c3cccc(F)c3)n2-c2ccccc2)c(C)c1` (stereo unspecified), the inhibition was -3.5%.
Turning to `ONC(=Nc1ccc2c(c1)OCO2)C(=Nc1ccc2c(c1)OCO2)NO`, the inhibition was -7.5%.
`Cc1cc(NCCN2CCCCCC2)n2c(nc3ccccc32)c1C#N`: the inhibition was -9.3%.
With `COC(=O)c1sc(NC(=O)C2CCCCC2)c(C#N)c1C`, the inhibition was 103% (active).
Turning to `COc1cccc(C(=O)N2N=C(c3ccc(F)cc3)CC2(O)C(F)(F)F)c1` (stereo unspecified), the inhibition was 4.2%.
With `N/C(=C\C(=O)/C=C\c1ccccc1)C(Cl)(Cl)Cl`, the inhibition was -0.8%.
As for `COC(=O)c1ccccc1NC(=O)c1ccc(Cl)cc1`, the inhibition is 72.5% (active).
Take `CCOC(=O)C1=C(C)N=c2s/c(=C\c3ccc4c(c3)OCO4)c(=O)n2C1c1ccc(C)cc1` (stereo unspecified): the inhibition was 1.8%.
For the molecule `CN1CN=C2SC3(COC(c4cccc(Br)c4)OC3)C(=O)N2C1` (stereo unspecified), the inhibition is -17.5%.
Take `Cc1ccc(S(=O)(=O)Nc2ccc(NC(=O)C3C4C=CC(O4)C3C(=O)O)cc2)cc1` (stereo unspecified): the inhibition was -5.5%.
As to `CCOC(=O)c1c(NC(=O)C2CC2c2ccccc2)sc2c1CCC2` (stereo unspecified), the inhibition is 77.8% (active).
To `CN(C)c1ccc(C2/C(=C(\O)c3ccccc3)C(=O)C(=O)N2CCCC(=O)O)cc1` (stereo unspecified) belongs 3.2%; to `COc1ccccc1C(=O)NC(NC(=O)c1ccccc1OC)c1ccc(Br)cc1`, 7.8%; to `O=C(Nc1ccc(I)cc1)c1ccc2nccnc2c1`, 8.3%.
As to `COc1ccccc1C1SCCN1S(=O)(=O)c1ccc(-c2ccccc2)cc1` (stereo unspecified), the inhibition is 7.9%.
In the case of `O=C(Nc1cccc(Br)c1)C(=O)NC1CCCC1`, the inhibition was -7.9%.
Consider `COc1ccc(NC(=O)c2cccc(N3C(=O)c4ccc(C(=O)Nc5ccc(OC)cc5)cc4C3=O)c2)cc1`, for which the inhibition was -8.7%.
As for `Cc1ccc(C)c(-c2cc(C(=O)NN)c3ccccc3n2)c1`, the figure is 5%.
Regarding `CCOCC(=O)Nc1sc2c(c1C(=O)OCC)CCCC2`, the inhibition was 3.2%.
`O=C(O)CCCCCCCCCCN1C(=O)/C(=C/c2ccc(Br)cc2)SC1=S`: the inhibition was 70.7% (active).
As for `COC(=O)c1ccc(C(=O)Nc2cc(Cl)ccc2Cl)cc1NC(=O)c1ccccc1C`, the figure is -11.5%.
On to `Cc1cc(C)c2nc3s/c(=C\c4ccc(-c5ccccc5C(=O)O)o4)c(=O)n3c2c1`, for which the inhibition was 103% (active).
As for `O=C(NCc1ccccn1)C(=O)Nc1ccc(Br)cc1`, the figure is 7.9%; as for `CC(C)c1ccc(C=NCCCO)cc1`, -12.6%.
As for `CC1(C)Cc2ccccc2C(N/N=C/c2c(O)ccc3ccccc23)=N1`, the inhibition was 5%.
As for `CCOc1cc(/C=N/NC(=O)c2cc(C)[nH]n2)ccc1Oc1ccc([N+](=O)[O-])cc1[N+](=O)[O-]`, the figure is 6.3%; as for `O=C(Nc1cccc(NC(=O)c2ccc(Cl)cc2Cl)c1)c1ccc(-c2ccc([N+](=O)[O-])cc2)o1`, 5.5%.
As to `O=C(NC(=O)c1ccccn1)NC(c1ccccc1)c1ccccc1`, the inhibition is -13% and 2.8%.
As for `CC(=O)NC1=NC(=O)/C(=C\c2ccc(-c3cc([N+](=O)[O-])ccc3C)o2)S1`, the inhibition is -13.7%.
Take `Cn1cnnc1Sc1nc2c(c(=O)n(C)c(=O)n2C)n1Cc1ccc(F)cc1`: the inhibition is -3.2%.
With `CCCOC(=O)Nc1sc2c(c1C(=O)OCC)CCC2`, the inhibition is -6.2%.
To `O=C1C=CC2=C3Oc4c(ccc5cc(O)ccc45)C(c4ccccc4C(=O)O)C3C=CC2=C1` (stereo unspecified) belongs 103% (active); to `O=[N+]([O-])c1ccc(C=NC23CN4CN(CN(C4)C2)C3)s1`, 4.4%; to `Cc1ccc(N2C(=O)NC(=O)/C(=C\c3cccc(C)c3)C2=O)cc1`, 4.7%.
`N#CC1=C(N)n2c(s/c(=C\c3ccc4c(c3)OCO4)c2=O)=C(C#N)C1c1ccc2c(c1)OCO2` (stereo unspecified): the inhibition was 86.3% (active).
To `CCOc1cc(C(=O)Nc2ncccn2)cc(OCC)c1OCC` belongs -0.3% and 8.9%; to `Cc1ccc(-c2ccc(/C=C3\Sc4ccccc4C3=O)o2)c([N+](=O)[O-])c1`, -1.6%; to `CCOC(=O)c1c(N)sc(C)c1CC`, -13.6%.
Regarding `CC(C)(C)CC(C)(C)NC(=O)CSc1nc2ccccc2s1`, the inhibition was 5.4%.
As to `Nc1nc2nonc2nc1Nc1ccccc1`, the inhibition is 0.4%.
To `O=C(Cc1ccc(Cl)cc1)Nc1ccc(Cl)cc1C(=O)O` belongs 1.2%; to `Cc1cccc(N2CCN(C(=O)C(Cl)(Cl)Cl)CC2)c1C`, 5.3%; to `O=C(Cc1c(O)c2ccccc2[nH]c1=O)NCc1ccc(Cl)cc1`, -5.2%.
To `COc1cc(OC)cc(C(=O)N/N=C(\C)CC(=O)Nc2ccccc2-c2ccccc2)c1` belongs -23.1%; to `N#Cc1c(N)nc2cc(N)ccc2c1-c1ccc(O)cc1`, 104% (active).
In the case of `O=C1c2ccc3c4c(ccc(c24)C(=O)N1CCOc1ccccc1)CC3`, the inhibition is 3.5%.
To `COc1ccc(C(=O)Nc2nc3ccc(C)cc3s2)cc1Br` belongs 4.5%; to `CSc1nc(N)c(C#N)c(-c2ccccc2Cl)c1C#N`, -5.7%.
With `COc1cc(C(C)=O)ccc1OC(=O)CN1C(=O)c2ccccc2C1=O`, the inhibition is -2.9%.
Turning to `COc1ccc(C(=O)ON=C2c3ccccc3-c3ccccc32)cc1OC`, the inhibition was 62.3% (active).
For `Cc1cc(N2C(=O)NC(=O)/C(=C\c3cn(C)c4ccccc34)C2=O)ccc1Br`, the inhibition is 4.9%.
Regarding `Cc1oc2ccccc2c1/C=N/n1cnc2sc3c(c2c1=O)CCCC3`, the inhibition is -2.6%.
On to `Cc1ccc2ccc3cccc(S(=O)(=O)O)c3c2n1`, for which the inhibition was 2.1%.
In the case of `CC(C)=CC1C(C(=O)Nc2ccc(C)cn2)C1(C)C` (stereo unspecified), the inhibition was -10.2%.
With `CCCC(NC(=O)c1ccccc1)C(=O)OCC(=O)Nc1sc2c(c1C(=O)OCC)CCCC2` (stereo unspecified), the inhibition is 1.3%.
Regarding `Cc1cc(C)cc(NC(=O)CN2C(=O)c3ccccc3C2=O)c1`, the inhibition is 4.6%.
`CCOC(=O)COc1ccc(/C=C2/NC(=S)NC2=O)cc1OC`: the inhibition is 4.1%.
As for `Cc1ccc(OCC(=O)NCc2ccc(F)cc2)c(Br)c1`, the inhibition was 0%.
For the molecule `Cc1cc(NC(=O)C2CC3CCC2C3)no1` (stereo unspecified), the inhibition is -16.7%.
Regarding `COc1ccccc1NCN1C(=O)S/C(=C/c2ccccc2F)C1=O`, the inhibition is -9.9%.
Regarding `COc1cc(/C=C2/SC(=S)N(C)C2=O)cc([N+](=O)[O-])c1O`, the inhibition was 6.6%.
For `CCOc1ccc(NC(=S)NC(NC(=O)c2cccc(C)c2)C(Cl)(Cl)Cl)cc1` (stereo unspecified), the inhibition was 4.6%.
`Cc1ccc(/C=N/NC(=O)C2CC(=O)N(c3ccc(Cl)cc3)C2)cc1` (stereo unspecified): the inhibition is 4.9%.
In the case of `O=[N+]([O-])c1ccc(C2SCCN2S(=O)(=O)c2ccc3ccccc3c2)cc1` (stereo unspecified), the inhibition was 6.4%.
